Measured values published in ChEMBL document CHEMBL3433997, “St. Jude Leishmania screening dataset” (2016).

Tests used:
Format in all cases: functional
[1] = target: Solute carrier family 2, facilitated glucose transporter member 1 (Homo sapiens) (UniProt P11166); experiment: ST_JUDE_LEISH: Cytotoxicity at 2uM final concentration against transgenic Leishmania Mexicana promastigotes LmGLUT1 that are glucose transport deficient and complemented with the human glucose transporter GLUT1. Activity is measured by DNA content using SYBR green in vitro
[2] = target: Hexose transporter 1 (Plasmodium falciparum) (UniProt O97467); experiment: ST_JUDE_LEISH: Cytotoxicity at 2uM final concentration against transgenic Leishmania Mexicana promastigotes LmPfHT that are glucose transport deficient and complemented with the Plasmodium falciparum hexose transporter. Activity is measured by DNA content using SYBR green in vitro
[3] = target: Glucose transporter (Leishmania mexicana) (UniProt O61059); experiment: ST_JUDE_LEISH: Cytotoxicity at 2uM final concentration against transgenic Leishmania Mexicana promastigotes LmGT2 that are glucose transport deficient and complemented with the L. Mexicana glucose transporter 2. Activity is measured by DNA content using SYBR green in vitro

Sequence of Solute carrier family 2, facilitated glucose transporter member 1 (Homo sapiens) (P11166 whole entry): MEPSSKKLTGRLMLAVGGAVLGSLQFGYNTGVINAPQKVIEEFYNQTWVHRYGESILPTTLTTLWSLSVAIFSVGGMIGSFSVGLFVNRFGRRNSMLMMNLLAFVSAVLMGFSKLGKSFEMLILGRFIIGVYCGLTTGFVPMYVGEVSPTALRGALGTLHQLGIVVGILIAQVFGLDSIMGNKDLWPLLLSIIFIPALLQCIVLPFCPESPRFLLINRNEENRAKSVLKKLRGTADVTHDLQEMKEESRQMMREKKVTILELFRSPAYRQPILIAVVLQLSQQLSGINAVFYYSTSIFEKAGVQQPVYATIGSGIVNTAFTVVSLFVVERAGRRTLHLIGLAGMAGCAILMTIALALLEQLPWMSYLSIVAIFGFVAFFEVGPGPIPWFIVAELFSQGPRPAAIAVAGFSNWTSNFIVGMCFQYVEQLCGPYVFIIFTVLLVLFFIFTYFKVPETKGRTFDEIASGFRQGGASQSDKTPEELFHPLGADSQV

Row | Compound | inhibition [1] [%] | inhibition [2] [%] | inhibition [3] [%]
1 | CN(C)c1ccc(-c2ccc(C(=O)NC3CCN(Cc4ccc(F)cc4)CC3)s2)cc1 | 5.83 | -1.68 | 3.76
2 | O=C(NC1CCCCC1)N(CCCn1ccnc1)Cc1csc(-c2ccc(CNCc3ccccc3)cc2)n1 | 0.1 | 0.82 | 1.34
3 | CCN1CCN(CCCNc2c3ccc(Cl)cc3nc3ccc(OC)cc23)CC1 | 9.58 | 9.46 | 8.38
4 | CCCCc1ccc(CCNCCCCCCNCCc2ccc(O)c(O)c2)cc1 | 0.01 | -0.03 | -1.2
5 | Cc1c(CNCCCNc2nc3cscc3[nH]2)sc(C(F)F)c1Br | 6.65 | 4.46 | 2.43
6 | Cc1cc2[nH]c(-c3ccc(C(=O)NCCCN4CCN(c5cccc(Cl)c5)CC4)s3)nc2cc1Cl | 3.07 | 3.29 | 2.02
7 | Cc1cc(Cl)ccc1NC(=O)Nc1ccc2nccc(N3CCN(C)CC3)c2c1 | 3.07 | 6.28 | 5.6
8 | Cc1cccc2nc(-c3ccc(-c4ccc(CN5CCN(CC6CCCN(C)C6)CC5)cc4)s3)[nH]c12 (configuration not stated) | 8.45 | 21.1 | 8.04
9 | O=C(Nc1cccc(-c2ccc(-c3nc4cc(F)ccc4[nH]3)cc2)c1)Nc1ccc(Cl)c(Cl)c1 | 5.5 | 2.93 | 5.84
10 | Nc1nccc2ccc(-c3ccc(NC(=O)Nc4cc(C(F)(F)F)ccc4F)cc3)cc12 | 0.91 | 4.94 | -0.4
11 | ON=C1CCc2cc(-c3[nH]c(-c4cccc(OCCNCc5ccc(F)cc5)c4)nc3-c3ccncc3)ccc21 | 16.7 | 9.15 | 10.8
12 | CCOc1cc(C)ccc1C1CCN(CCN2CCC(CNC(=O)c3ccc(-c4ccc(C(F)(F)F)cc4)cc3)CC2)CC1 | 0.7 | 2.7 | 1.5
13 | N=c1n(CCN2CCCCC2)c2ccccc2n1CC(O)c1ccc(Cl)c(Cl)c1 (configuration not stated) | 1.22 | -0.46 | 1.58
14 | O=C(Nc1ccc(Oc2ccccc2)cc1)N1CCC(CCN2CCC(c3c[nH]c4ccccc34)CC2)CC1 | 4.42 | 2.98 | 5.21
15 | CN1CCN(CC(=O)Nc2ccc(-c3cccc(-c4nc5cc(F)ccc5[nH]4)c3)cc2)CC1 | -0.65 | 0.74 | -1.87
16 | CN1CCCN(Cc2cccc(-c3cccc(NC(=O)c4cccc(Cl)c4)c3)c2)CC1 | 13.4 | 9.81 | 9.71
17 | CCN(CC)CCCCNc1cc(-c2[nH]c(C(C)(C)C)nc2-c2ccc3cc(OC)ccc3c2)ccn1 | 4.69 | 4.79 | 1.94
18 | CN1CCN(Cc2cccc(-c3ccc4c(Nc5ccc(F)cc5Cl)ccnc4c3)c2)CC1 | 4.11 | 6.5 | 3.82
19 | Fc1ccc(Nc2nnc(CNC3CCN(Cc4ccc(Cl)c(Cl)c4)CC3)[nH]2)cc1 | 2.85 | 0.21 | -0.83
20 | CN1CCCN(Cc2cccc(-c3cccc(NC(=O)c4ccc(C#N)cc4)c3)c2)CC1 | 11 | 7.28 | 6.98
21 | CCCCN(Cc1cccc(C(F)(F)F)c1Cl)c1ccc(C(O)(C(F)(F)F)C(F)(F)F)cc1 | 7.39 | 6.7 | 6.39
22 | COc1ccc(N2CCN(CCCCNC(=O)c3ccc(/C=C/c4ccc(Cl)c(Cl)c4)cc3)CC2)c(OC)c1 | -0.28 | 1.71 | 2.02

Row | Compound | inhibition [1] [%] | inhibition [2] [%] | inhibition [3] [%]
23 | O=C(Cn1cc(C=C2SC(=NC3CCCC3)N(C3CCCC3)C2=O)c2ccccc21)N1CCCC1 | 4.24 | 1.46 | 0.81
24 | CC1(C)NC(N)=NC(=N)N1OCCc1ccc(N)cc1 | 5.6 | 6.43 | 5.49
25 | CCOC(=O)c1ccc(OCc2ccc(-c3ccccc3)cc2)cc1 | -0.38 | -0.13 | 0.75
26 | Brc1ccc(Nc2nc(NCC3CCCO3)c3ccccc3n2)cc1 (configuration not stated) | 24.2 | 22.3 | 8.12
27 | CCn1c(SC)nnc1C1CCCN(CC(=O)Nc2nc3ccc(OC)cc3s2)C1 (configuration not stated) | 4.48 | 3.27 | 0.77
28 | Cc1ccc(/C=C/C(=O)NCCCCCN2CCN(C(=O)Nc3ccc(Cl)c(C(F)(F)F)c3)CC2)cc1 | 4.47 | -0.2 | 0.88
29 | CCCCCCNC(=O)c1nn(CCN2CCC(N3CCCC3)CC2)cc1-c1ccc(Cl)c(Cl)c1 | 0.97 | 1.84 | 1.8
30 | CC(C)(C)c1cc(C(=O)N2CCN(c3ncnc4ccsc34)CC2)n(Cc2ccccc2)n1 | 4.27 | 4.01 | 2.2
31 | O=C(NC1CC1)c1cnc(N2CCCC(c3ccccc3)C2)c(Cl)c1 (configuration not stated) | 0.97 | -0.31 | -4.58
32 | O=C(/C=C/c1ccc(Cl)c(Cl)c1)NCCCCCN1CCC(c2c[nH]c3cc(O)ccc23)CC1 | 9.77 | 8.43 | 7.41
33 | Oc1cccc(CNCCCN(Cc2ccccc2)c2ccccc2)c1 | 1.74 | -0.63 | 0.16
34 | O=C(CSc1nc(-c2ccccc2Cl)ns1)Nc1ccc2c(c1)OCO2 | -0.52 | -0.45 | -1.67
35 | CC(CN1CCN(C)CC1)C(=O)Nc1cccc(-c2cccc(-c3nc4ccccc4[nH]3)c2)c1 (configuration not stated) | 4.45 | 4.44 | 2.44
36 | CC(C)(C)c1ccc(O)c(CNC2CCCCC2)c1 | 4.48 | 3.36 | 3.1
37 | CCc1c(C)nc(-n2nc(C)cc2NC(=O)CCc2ccccc2)[nH]c1=O | 0.86 | 2.79 | 2.86
38 | CCCCCC1c2[nH]c3ccccc3c2CCN1C(=O)OCc1ccccc1 (configuration not stated) | 7.38 | 6.98 | 7.22
39 | Cc1ccc(C(NC(=O)C2CCCCC2)c2ccc3cccnc3c2O)cc1 (configuration not stated) | 0.75 | 1.7 | 0.54
40 | CN(C)CCCn1c(N)c(-c2nc3ccccc3[nH]2)c2nc(C#N)c(C#N)nc21 | -1.02 | 2.05 | -0.05
41 | Cc1cccc2nc(-c3cccc(-c4cccc(NC(=O)c5cncn5C)c4)c3)[nH]c12 | -0.07 | 3.4 | 4.6
42 | CCn1c(Sc2ccc(C#N)c([N+](=O)[O-])c2)nnc1-c1ccc(OC)cc1 | 2.25 | 4.95 | 2.61
43 | CC(=O)Oc1c(Cl)c(C)nc(C)c1-c1ccc(Oc2ccc(OC(F)(F)F)cc2)cc1 | 3.62 | 3.09 | 2.42
44 | COc1ccc(C=NN=c2cc[nH]c3ccccc23)c2ccccc12 | 2.52 | 7.49 | 5.88
